Most compounds without a hit are left out; they make up all but 1% or so of the library.
GALK inhibitor – inhibitors of human galactokinase; 270,000 tested, 0.007% active; Purified GALK, Kinase-Glo residual ATP luminescence; Potency, µM (series often up to 57.5 µM), hits mostly inhibitors; P51570
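Galactose (100 uM) and ATP (35 uM) were turned over by 5 nM GALK for 1 h at RT. Kinase-Glo Plus then converted the remaining ATP into a luminescent signal.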
RGS4 inhibitor – human RGS4 inhibition. P49798. Transcreener GDP fluorescence polarization, RGS4-accelerated GTP hydrolysis. Potency, µM (top dose mostly 114 µM), actives largely listed as inhibitors. 390,000 tested, 0.039% active. AID 504845; also: nearly all actives have a fitted effect of over 75% in size
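MLSMR compounds (23 nl, pin-transferred) preincubated 10 min at room temperature with a 500nM (2x) first reagent, then RGS4 at 900nM (2x) plus Transcreener GDP mix added; fluorescence polarization (620/688 nm) read before and after 90 min at 30 °C.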
TrxR1 inh – inhibitors of rat thioredoxin reductase 1; recombinant rTrxR1, NADPH fluorescence consumption, selenite substrate; AID 588453; Potency, µM (series often up to 114 µM), hits mostly inhibitors; 390,000 tested, 1% active; O89049; also: nearly all actives have a fitted effect of over 65% in size
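Rat TrxR1 (90 nM in the dispensed reagent) was pre-reduced with 400 uM NADPH for 5 min at room temperature, then incubated with compound for 15 min. After 400 uM selenite was added, NADPH fluorescence (Ex 340/Em 450 nm) was followed for 8 min.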
Eya2 phos inh – blocks the phosphatase activity of human Eya2; recombinant Eya2, OMFP fluorescence dephosphorylation (OMFP is methylfluorescein phosphate); Potency, µM (top dose mostly 76.9 µM), hits mostly inhibitors; 330,000 tested, 0.006% active; AID 488837
Target sequence (O00167 whole entry, looked up): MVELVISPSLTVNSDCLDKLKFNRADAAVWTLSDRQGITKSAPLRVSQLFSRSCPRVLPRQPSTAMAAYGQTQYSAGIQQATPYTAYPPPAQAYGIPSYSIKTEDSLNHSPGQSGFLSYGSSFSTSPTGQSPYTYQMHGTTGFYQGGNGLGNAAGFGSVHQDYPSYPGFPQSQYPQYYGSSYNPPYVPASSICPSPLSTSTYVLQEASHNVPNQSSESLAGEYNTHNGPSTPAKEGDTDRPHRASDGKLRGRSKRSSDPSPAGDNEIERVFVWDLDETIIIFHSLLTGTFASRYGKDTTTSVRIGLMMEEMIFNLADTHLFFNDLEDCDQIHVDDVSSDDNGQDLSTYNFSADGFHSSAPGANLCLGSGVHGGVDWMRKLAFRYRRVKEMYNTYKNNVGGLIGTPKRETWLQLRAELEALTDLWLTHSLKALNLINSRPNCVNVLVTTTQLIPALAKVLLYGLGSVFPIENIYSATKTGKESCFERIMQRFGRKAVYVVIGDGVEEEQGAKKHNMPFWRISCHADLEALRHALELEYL
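Eya2 (0.2 uM) preincubated 10 min at ambient with compound, then OMFP substrate added at 50 uM; 10 min reaction in 50 mM HEPES pH 7.5, 50 mM NaCl, 5 uM MgCl2, 0.05% BSA, 1 mM DTT. Fluorescence read at Ex 485/Em 525 nm.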
USP2a block – USP2a (human) protease inhibition; O75604; USP2 core, Ub-CHOP2 coupled fluorogenic reporter, 485/531; Potency, µM (series often up to 38.3 µM), usual class: inhibitors; 330,000 tested, 0.01% active
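USP2 core (10nM final) preincubated 30min RT with compound in 20mM Tris-HCl pH 8.0, 2mM CaCl2, 2mM beta-mercaptoethanol, 0.05% CHAPS; 25nM Ub-CHOP2 plus 25nM reporter substrate added, fluorescence (Ex485/Em531) read after 60min.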
TrxR1 substrate – substrates of rat thioredoxin reductase 1. O89049. purified TrxR1 substrate turnover, NADPH consumption readout. AID 588456. Potency, µM (highest dose often 114 µM). 390,000 tested, 0.01% active; also: nearly all actives have a fitted effect of over 50% in size
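Rat TrxR1, dispensed at 90 nM, was prereduced with 400 uM NADPH (final) for 5 min at ~22 deg C, then incubated with compound 15 min before 400 uM selenite. A first-read NADPH fluorescence drop versus no-compound background flagged substrates.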
Large screens that a line does not name were inactive; ! = repeats disagree. Calls follow the shape of the dose curve; as a rule, active = well fitted curve in the direction sought with a large enough effect; inconclusive = small, poorly fitted or top-dose-only effect, or another doubt; inactive = no such curve, though single readings can be large; an effect the other way counts as inactive or inconclusive.

O=C(O)CCCCCN1C(=O)/C(=C\c2ccc(-c3ccc(Cl)cc3)o2)SC1=S	RGS4 inhibitor inconclusive (no result: GALK inhibitor)
CCS(=O)(=O)c1ncc(Cl)c(C(=O)Nc2c(C(=O)Nc3cccc(C)c3)oc3ccccc23)n1	none (no result: GALK inhibitor, Eya2 phos inh, USP2a block)
CC1=C(C(=O)Nc2ccccc2)C(c2ccc[nH]2)n2ncnc2N1 (stereo not drawn)	TrxR1 inh 39.8µM!, USP2a block inconclusive (no result: GALK inhibitor)
CCc1ccc(NC(=O)C(C)Sc2nc(-c3ccco3)c(C#N)c(=O)[nH]2)cc1 (stereo not drawn)	TrxR1 inh 18µM
CCNc1ccccc1CP(=O)(c1ccccc1)c1ccccc1O (stereo not drawn)	RGS4 inhibitor inconclusive, TrxR1 inh 50.1µM
C=CCn1c(O)c(N=NC(=O)CNC(=O)/C=C/c2ccc(OC)cc2)c2ccccc21	none
N#CC1=C(N)SC(N)=C(C#N)C1c1ccnc2ccccc12	RGS4 inhibitor inconclusive, TrxR1 inh 31.6µM
CCOc1ccccc1NC(=O)C(C)Sc1nc(-c2ccccc2)c(C#N)c(=O)[nH]1 (stereo not drawn)	none (no result: GALK inhibitor, Eya2 phos inh, USP2a block)
CC(C)(C)[C@H]1CCC(=O)N(CCSc2ccc(Br)cc2)CC1	none (no result: GALK inhibitor, RGS4 inhibitor, Eya2 phos inh, USP2a block)
CNC(CC(=O)c1ccc([N+](=O)[O-])cc1)C(Cl)(Cl)Cl (stereo not drawn)	RGS4 inhibitor inconclusive, TrxR1 inh 0.631µM, TrxR1 substrate inconclusive
O=C1c2ccccc2-c2onc3ccc(NCc4ccco4)c1c23	RGS4 inhibitor inconclusive, TrxR1 inh 25.1µM, Eya2 phos inh inconclusive, USP2a block inconclusive
Cc1ccc(-c2nc3cc(Cl)ccc3o2)cc1NC(=O)COc1ccccc1C	none (no result: GALK inhibitor, RGS4 inhibitor, Eya2 phos inh, USP2a block)
N=C(N)SCc1ccccn1	none
CC(=O)N1CCN(C(=O)c2ccc(-c3cccc(C(F)(F)F)c3)o2)CC1	TrxR1 inh 40µM (no result: GALK inhibitor)
O=S1(=O)C=C(Sc2nc3cc(Cl)ccc3o2)c2ccccc21	TrxR1 inh 2.82µM
O=C(NC(N1CCCC1)C(Cl)(Cl)Cl)c1ccccc1 (stereo not drawn)	TrxR1 inh 32µM
CCCCCCCCCCN(CCCCCCCCCC)c1ccc(/C=C/c2ccnc3ccccc23)cc1	none (no result: GALK inhibitor, RGS4 inhibitor, Eya2 phos inh, USP2a block)
O=C1C(=O)C(c2cc(O)c(O)c(O)c2)Oc2cc(O)cc(O)c21 (stereo not drawn)	RGS4 inhibitor inconclusive, TrxR1 inh 12.6µM (no result: GALK inhibitor, Eya2 phos inh, USP2a block)
Cc1cc2c(s1)c1cnn(CC(=O)N3CCOCC3)c(=O)c1n2C	none (no result: GALK inhibitor, Eya2 phos inh, USP2a block)
CCc1ccccc1NC(=O)c1cccc(NC(=O)/C=C/c2ccco2)c1	TrxR1 inh inconclusive
O=C(COc1ccccc1C(=O)OCC(=O)Nc1cccc2ccccc12)Nc1ccc(Br)cc1	none (no result: GALK inhibitor, RGS4 inhibitor, Eya2 phos inh, USP2a block)
C=CCn1c(O)c(N=NC(=O)CNC(=O)/C=C/c2ccco2)c2ccccc21	TrxR1 inh 14.1µM
c1ccc(OCc2nn3c(-c4ccco4)nnc3s2)cc1	TrxR1 inh 56.2µM
COc1ccc(OC)c(/C=C/c2sc3ccccc3[n+]2C)c1	none (no result: GALK inhibitor, RGS4 inhibitor, Eya2 phos inh, USP2a block)
Cc1cc(C)cc(Nc2ccc([N+](=O)[O-])nc2[N+](=O)[O-])c1	none
CCCOc1ccc(C2C(C(=O)c3ccc(C)o3)=C(O)C(=O)N2CCN2CCOCC2)cc1OC (stereo not drawn)	TrxR1 inh 50.1µM
Cc1ccc(NC(=O)c2nc(S(=O)(=O)Cc3ccccc3F)ncc2Cl)cc1	TrxR1 inh 2.8µM (no result: GALK inhibitor, RGS4 inhibitor, Eya2 phos inh, USP2a block)
CCCC(O)(CCN1CCOCC1)c1ccc(Cl)cc1 (stereo not drawn)	TrxR1 inh inconclusive, Eya2 phos inh inconclusive
Cc1cccc(OCCSc2nc(N)cc(N)n2)c1	TrxR1 inh 40µM
CCOC(=O)CNC(=O)C1CCCCC1	none (no result: GALK inhibitor, Eya2 phos inh, USP2a block)
COc1ccc(Nc2c3c(nc4ccc(NC(=O)c5cc(Cl)ccc5OC)cc24)CCCC3)cc1OC	none (no result: GALK inhibitor, Eya2 phos inh, USP2a block)
CCN(CC)c1ccc(C(=C2C=CC(=[N+](CC)CC)C=C2)c2ccc(N(CC)CC)cc2)cc1	RGS4 inhibitor inconclusive, TrxR1 inh inconclusive (no result: GALK inhibitor, Eya2 phos inh, USP2a block)
Cc1sc2ccccc2[n+]1CCc1ccccc1	none (no result: GALK inhibitor, RGS4 inhibitor, Eya2 phos inh, USP2a block)
Cc1cc(C)c(S(=O)(=O)/N=C2\C=CC(=O)C(Cl)=C2)c(C)c1	TrxR1 inh 17.8µM, USP2a block inconclusive
O=C(Cc1ccccc1)Nc1nc2ccc(Cl)cc2c2nc(-c3ccco3)nn12	RGS4 inhibitor 37.7µM (no result: GALK inhibitor, TrxR1 inh, Eya2 phos inh, USP2a block, TrxR1 substrate)
COc1cccc(OCc2cc(C(=O)N(C)CCC3CCCCO3)no2)c1 (stereo not drawn)	none
COc1cc2nc(CCc3nc4cc(OC)c(OC)cc4[nH]3)[nH]c2cc1OC	none (no result: GALK inhibitor, RGS4 inhibitor, Eya2 phos inh, USP2a block)

Screening results (PubChem BioAssay)
